Experimental data taken from PubChem BioAssay (EPA / NIEHS).
Records with an inconclusive call do not appear. Calls of active or inactive are those of the source. Rule for the calls, unless noted: active = hit-call score of the fitted dose curve at least 0.9, where 1 is the maximum; inactive = score below 0.9.

Assays:
[1] = target: Estrogen-related receptor gamma (Homo sapiens) (UniProt P62508); experiment: ATG_ERRg_TRANS: Attagene TRANS-FACTORIAL HepG2 Assay for human Estrogen-Related Receptor gamma (ERRg) (AID 2282977; active = hit-call score of the fitted dose curve at least 0.9, where 1 is the maximum;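 note: hits increase reporter signal over DMSO so potencies reflect activators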); details: HepG2 Attagene TRANS reporter, ERRg transactivation
In short: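 Induction of reporter transcripts through a chimeric NR-Gal4 protein is quantified in transfected human HepG2 liver cells after 24 h chemical exposure, using RT-PCR with capillary electrophoresis detection and DMSO as baseline.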

[2] = BSK_4H_Eotaxin3: BioMAP Diversity Plus: 4H Assay for Eotaxin 3 Biomarker Activity (AID 2283000); details: primary human endothelial cells (HUVEC); actives raise or lower the signal
In short: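 ELISA quantitation of CCL26 (Eotaxin-3) protein from chemically dosed human vascular endothelial cells at 24 h; increases and decreases both scored relative to DMSO-treated baseline.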

[3] = read-out: Intercellular Adhesion Molecule 1 (ICAM1), ICAM1 (gene 3383); experiment: BSK_3C_ICAM1: BioMAP Diversity Plus: 3C Assay for Intercellular Adhesion Molecule 1 (ICAM1) Biomarker Activity (AID 2283003); details: primary human endothelial cells (HUVEC); actives raise or lower the signal
In short: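 Chemicals are dosed onto primary human umbilical vein endothelium (3C system). After 24 h, ICAM-1 is measured by ELISA, and responses are fitted bidirectionally relative to DMSO.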

[4] = read-out: Monokine induced gamma interferon (MIG), CXCL9 (gene 4283); experiment: BSK_3C_MIG: BioMAP Diversity Plus: 3C Assay for Monokine induced gamma interferon (MIG) Biomarker Activity (AID 2283021); details: primary human endothelial cells (HUVEC); actives raise or lower the signal;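 for AC50: MIG protein level measured by immunoassay in the treated endothelial cultures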
In short: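 Endothelial primary cells (human umbilical vein) are dosed with test chemical in the 3C system. MIG levels are measured by ELISA at 24 h and fitted in both directions relative to DMSO.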

[5] = read-out: Urokinase-type plasminogen activator receptor (uPAR), PLAUR (gene 5329); experiment: BSK_4H_uPAR: BioMAP Diversity Plus: 4H Assay for Urokinase-type plasminogen activator receptor (uPAR) Biomarker Activity (AID 2283030); details: primary human endothelial cells (HUVEC); actives raise or lower the signal
In short: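 Endpoint derived via bidirectional curve fitting against DMSO baseline; readout was ELISA detection of uPAR on umbilical vein endothelial cells at 24 h post-treatment, with SRB-stained parallel cultures assessing cytotoxicity.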

[6] = read-out: Monokine induced gamma interferon (MIG), CXCL9 (gene 4283); experiment: BSK_BE3C_MIG: BioMAP Diversity Plus: BE3C Assay for Monokine induced gamma interferon (MIG) Biomarker Activity (AID 2283035); details: primary human bronchial epithelial cells; actives raise or lower the signal
In short: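 Dose cells (human primary bronchial epithelial), incubate 24 h, quantify MIG by ELISA, then fit concentration–response in both directions relative to DMSO control.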

[7] = read-out: Plasminogen activator inhibitor-1 (PAI1), SERPINE1 (gene 5054); experiment: BSK_BE3C_PAI1: BioMAP Diversity Plus: BE3C Assay for Plasminogen activator inhibitor-1 (PAI1) Biomarker Activity (AID 2283037); details: primary human bronchial epithelial cells; actives raise or lower the signal
In short: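 Values derive from bidirectional fitting against DMSO baseline of PAI-1 levels, measured by ELISA in human bronchial epithelial cells 24 h after compound addition.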

[8] = read-out: urokinase plasminogen activator (uPA), PLAU (gene 5328); experiment: BSK_BE3C_uPA: BioMAP Diversity Plus: BE3C Assay for urokinase plasminogen activator (uPA) Biomarker Activity (AID 2283038); details: primary human bronchial epithelial cells; actives raise or lower the signal
In short: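 Using confluent primary human lung bronchial epithelial cultures, we dosed chemicals, waited 24 h, then ran a uPA ELISA, fitting bidirectionally against DMSO.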

[9] = read-out: Tissue plasminogen activator (tPA), PLAT (gene 5327); experiment: BSK_BE3C_tPA: BioMAP Diversity Plus: BE3C Assay for Tissue plasminogen activator (tPA) Biomarker Activity (AID 2283041); details: primary human bronchial epithelial cells; actives raise or lower the signal;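 note: tPA level quantified by ELISA one day after compound addition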
In short: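 Gain- or loss-of-signal in tPA, measured by ELISA, derived by bidirectional fitting against DMSO. Cells: human primary bronchial epithelial; read at 24 h after chemical dosing.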

[10] = read-out: serum amyloid A (SAA), SAA1 (gene 6288); experiment: BSK_CASM3C_SAA: BioMAP Diversity Plus: CASM3C Assay for serum amyloid A (SAA) Biomarker Activity (AID 2283049); details: primary human coronary artery smooth muscle cells; actives raise or lower the signal;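 note: SAA protein level quantified by ELISA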
[11] = read-out: Thrombomodulin, THBD (gene 7056); experiment: BSK_CASM3C_Thrombomodulin: BioMAP Diversity Plus: CASM3C Assay for Thrombomodulin Biomarker Activity (AID 2283051); details: primary human coronary artery smooth muscle cells; actives raise or lower the signal;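 note: thrombomodulin protein level measured by ELISA 24 h after dosing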
[12] = ATG_ERE_CIS: Attagene CIS-FACTORIAL HepG2 Assay for Estrogen Response Element (ERE) (AID 2282940); details: HepG2 ERE cis-reporter, Attagene RNA transcript; actives raise or lower the signal
In short: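 Readout: reporter mRNA induction by RT-PCR, FAM-labelled primer extension, HpaI digestion and capillary electrophoresis, 24 h after dosing transfected HepG2 cells. Endogenous transcription factors act on cis-element-regulated reporters. Gain or loss fitted against DMSO.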

[13] = target: Bile acid receptor (Homo sapiens) (UniProt Q96RI1); experiment: ATG_FXR_TRANS: Attagene TRANS-FACTORIAL HepG2 Assay for Farnesoid X Receptor (FXR) (AID 2282979; active = hit-call score of the fitted dose curve at least 0.9, where 1 is the maximum;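 note: hits raise reporter mRNA above DMSO so AC50 marks FXR activation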); details: HepG2 Attagene TRANS FXR-GAL4 reporter transcription
In short: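 After 24 h chemical treatment of transfected HepG2 cells, GAL4-UAS reporter transcripts driven by an exogenous FXR-GAL4 fusion were measured by RT-PCR and capillary electrophoresis. Increases over DMSO were fitted.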

[14] = CCTE_Harrill_HTTr_Viability_MCF7: CCTE's 6-hour Cell Viability Assessment for the High-Throughput Transcriptomics (HTTr) Platform, in MCF-7 cells cultured in DMEM + 10% fetal bovine serum, Harrill Lab (AID 2284010)
In short: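 Read-out is propidium iodide gain of signal by high-content imaging, reflecting membrane integrity loss. Measurements are taken 6 h after dosing, eight concentrations per chemical, with DMSO serving as baseline for bidirectional curve fitting.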

[15] = CCTE_Harrill_HTTr_Apoptosis_MCF7: CCTE's 6-hour Apoptosis Assessment for the High-Throughput Transcriptomics (HTTr) Platform, in MCF-7 cells cultured in DMEM + 10% fetal bovine serum, Harrill Lab (AID 2284011)
In short: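 Apoptosis in MCF-7 cells grown in DMEM with 10% fetal bovine serum was scored after a six hour exposure by high content imaging of caspase-3/7 activation (CellEvent Caspase 3/7 Green), with DMSO serving as negative control and baseline.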

[16] = target: Estrogen receptor beta (Homo sapiens) (UniProt Q92731); experiment: OT_ER_ERbERb_1440: Odyssey Thera (OT) 24-hour HEK293T Protein-Complementation Assay for Estrogen Receptor-beta/-beta Homodimer (AID 2283380; active = hit-call score of the fitted dose curve at least 0.9, where 1 is the maximum;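 note: scored as signal increase over DMSO baseline for both agonists and antagonists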)
In short: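 HEK293T cells stably expressing ER beta LBD (aa 310-547) homodimer fragment-complementation reporter, dosed 24 h. Cells formaldehyde-fixed, Draq5-stained; gain in nuclear (agonist) or nuclear plus cytoplasmic (antagonist) fluorescence versus DMSO read by laser scanning cytometry.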

[17] = target: Retinoic acid receptor RXR-alpha (Homo sapiens) (UniProt P19793); experiment: OT_NURR1_NURR1RXRa_0480: Odyssey Thera (OT) 8-hour HEK293T Protein Complementation Assay for Nurr1/retinoid X receptor (RXR) (AID 2283385; active = hit-call score of the fitted dose curve at least 0.9, where 1 is the maximum)
In short: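 Interaction of bait and prey reconstitutes a functional reporter, whose fluorescence was measured in HEK293T cells dosed with compound for 8 hours. Signal gain relative to DMSO defined the single endpoint.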

[18] = target: Retinoic acid receptor RXR-alpha (Homo sapiens) (UniProt P19793); experiment: OT_NURR1_NURR1RXRa_1440: Odyssey Thera (OT) 24-hour HEK293T Protein Complementation Assay for Nurr1/retinoid X receptor (RXR) (AID 2283386; active = hit-call score of the fitted dose curve at least 0.9, where 1 is the maximum)
In short: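 Steps: fragment-tagged Nurr1 and RXRα expressed in HEK293T; compounds added; after 24 h, complemented reporter quantified by fluorescence intensity; signal increase over DMSO fitted as the single endpoint.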

[19] = ACEA_AR_agonist_AUC_viability: ACEA Biosciences xCELLigence Real-Time Cell Analysis on Androgen Receptor Agonism for Viability (AID 2283775; active = hit-call score of the fitted dose curve at least 0.9, where 1 is the maximum)
In short: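 22Rv1 cells; impedance growth kinetics; 8-pt 1:4 dilutions from 100 uM top final, ≤0.5% DMSO; n = 2; 80 h read; AUC viability, loss-of-signal vs DMSO.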

[20] = ACEA_AR_antagonist_AUC_viability: ACEA Biosciences xCELLigence Real-Time Cell Analysis on Androgen Receptor Antagonism for Viability (AID 2283776; active = hit-call score of the fitted dose curve at least 0.9, where 1 is the maximum;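 note: 22Rv1 human prostate cancer cells growing on impedance electrode plates; area under impedance growth curve at 80 h after dosing as viability; hits lower the growth signal relative to DMSO meaning cytotoxicity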)
In short: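 Impedance read-out (RT-CES): area under growth curve at 80 h post-dose, loss of signal scored vs DMSO baseline. 22Rv1 cells; 8-pt 1:4 series, top 100 uM final, ≤0.5% DMSO; biological duplicate.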

Measured: AC50

Retinoic acid receptor RXR-alpha (Homo sapiens), sequence (P19793 whole entry, looked up, the tested form may be a part): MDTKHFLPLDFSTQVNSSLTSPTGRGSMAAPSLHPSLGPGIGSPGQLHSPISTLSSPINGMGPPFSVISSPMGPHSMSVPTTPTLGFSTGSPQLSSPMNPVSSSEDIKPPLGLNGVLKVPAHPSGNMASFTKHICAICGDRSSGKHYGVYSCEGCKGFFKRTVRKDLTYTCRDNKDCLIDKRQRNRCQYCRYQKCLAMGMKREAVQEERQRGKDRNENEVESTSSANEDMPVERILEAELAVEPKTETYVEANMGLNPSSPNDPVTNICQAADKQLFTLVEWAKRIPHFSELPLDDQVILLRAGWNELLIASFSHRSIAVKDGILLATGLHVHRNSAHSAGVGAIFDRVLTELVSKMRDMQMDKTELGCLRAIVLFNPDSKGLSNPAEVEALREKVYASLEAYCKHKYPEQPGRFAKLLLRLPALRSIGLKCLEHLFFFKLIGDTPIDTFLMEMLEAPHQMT
Estrogen-related receptor gamma (Homo sapiens), sequence (P62508 whole entry, looked up, the tested form may be a part): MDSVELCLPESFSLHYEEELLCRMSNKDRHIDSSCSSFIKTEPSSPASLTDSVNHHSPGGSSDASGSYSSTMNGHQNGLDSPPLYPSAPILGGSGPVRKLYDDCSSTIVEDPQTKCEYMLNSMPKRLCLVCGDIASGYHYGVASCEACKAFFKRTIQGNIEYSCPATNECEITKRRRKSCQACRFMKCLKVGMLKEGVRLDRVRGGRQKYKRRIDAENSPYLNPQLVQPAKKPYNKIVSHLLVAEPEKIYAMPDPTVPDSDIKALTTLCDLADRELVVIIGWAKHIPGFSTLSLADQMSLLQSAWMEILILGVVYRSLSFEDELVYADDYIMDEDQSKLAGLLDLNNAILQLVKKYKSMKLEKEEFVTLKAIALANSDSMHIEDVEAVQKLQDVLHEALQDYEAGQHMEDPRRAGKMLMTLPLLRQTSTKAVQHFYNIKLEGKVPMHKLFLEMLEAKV
Bile acid receptor (Homo sapiens), sequence (Q96RI1 whole entry, looked up, the tested form may be a part): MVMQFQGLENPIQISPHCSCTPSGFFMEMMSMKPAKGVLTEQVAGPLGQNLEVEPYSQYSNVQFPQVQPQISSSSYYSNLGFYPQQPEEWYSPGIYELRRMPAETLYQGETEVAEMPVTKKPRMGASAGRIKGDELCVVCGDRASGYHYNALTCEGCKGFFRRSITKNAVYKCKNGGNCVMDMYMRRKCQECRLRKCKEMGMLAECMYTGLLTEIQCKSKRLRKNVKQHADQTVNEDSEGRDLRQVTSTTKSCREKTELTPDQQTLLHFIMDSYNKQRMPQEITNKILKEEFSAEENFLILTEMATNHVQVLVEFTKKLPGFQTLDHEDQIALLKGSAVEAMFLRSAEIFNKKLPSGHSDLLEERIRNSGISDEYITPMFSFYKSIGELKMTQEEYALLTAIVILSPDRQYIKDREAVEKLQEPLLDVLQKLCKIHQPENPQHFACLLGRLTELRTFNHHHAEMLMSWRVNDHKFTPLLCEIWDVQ
Estrogen receptor beta (Homo sapiens), sequence (Q92731 whole entry, looked up, the tested form may be a part): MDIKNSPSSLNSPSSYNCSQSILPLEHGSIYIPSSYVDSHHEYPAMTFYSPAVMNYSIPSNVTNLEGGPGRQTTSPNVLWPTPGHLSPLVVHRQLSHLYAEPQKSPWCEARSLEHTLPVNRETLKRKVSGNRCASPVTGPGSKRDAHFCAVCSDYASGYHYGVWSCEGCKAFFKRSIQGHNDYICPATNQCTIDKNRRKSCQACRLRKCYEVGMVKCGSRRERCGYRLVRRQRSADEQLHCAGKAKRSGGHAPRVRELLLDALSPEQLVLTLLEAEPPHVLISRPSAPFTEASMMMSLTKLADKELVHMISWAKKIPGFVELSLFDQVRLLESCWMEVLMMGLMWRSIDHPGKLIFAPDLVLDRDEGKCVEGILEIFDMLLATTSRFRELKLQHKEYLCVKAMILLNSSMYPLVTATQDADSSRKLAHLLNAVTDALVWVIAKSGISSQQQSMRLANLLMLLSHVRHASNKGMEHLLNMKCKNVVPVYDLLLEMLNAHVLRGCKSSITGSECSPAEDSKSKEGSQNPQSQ

O=[N+]([O-])C=Cc1ccccc1
inactive: [1] | [7] | [9] | [10]
active: [2] 9.12 µM | [3] 7.32 µM | [4] 11.4 µM | [5] 5.14 µM | [6] 3.89 µM | [8] 1.03 µM | [11] 20 µM

O=C1C(Cl)=C(Cl)C(=O)C(Cl)=C1Cl
active: [2] 15 µM | [3] 25.4 µM | [4] 29.2 µM | [5] 31.9 µM | [6] 35.6 µM | [7] 20 µM | [10] 20 µM
inactive: [12] | [1] | [13] | [8] | [9] | [11] | [14]

CCCCCCCCCCCC#N
inactive: [13] | [3] | [4] | [6] | [7] | [8] | [9] | [10] | [11]
active: [2] 27.5 µM | [5] 20.6 µM

CN1C(=O)CCS(=O)(=O)C1c1ccc(Cl)cc1 (centres undefined)
inactive: [15]

CCCCNP(N)(N)=S
inactive: [12] | [13]

O=C(CCN1CC1)OCC(CO)(COC(=O)CCN1CC1)COC(=O)CCN1CC1
inactive: [13]

CCC(C)(C)O
inactive: [12] | [14]

CCCCOP(=O)(O)OCCCC
inactive: [12] | [13]

CC(Cc1ccc(C(C)(C)C)cc1)CN1C[C@@H](C)O[C@@H](C)C1 (some centres undefined)
active: [17] 66.8 µM | [18] 81 µM
inactive: [1] | [13] | [16] | [19] | [20] | [15]

C=C(Cl)Cl
inactive: [12] | [1]

N#CCNCC#N
inactive: [12] | [1]

Nc1cc(Cl)cc(Cl)c1
inactive: [16] | [17] | [18] | [19]

CC(C)(Cl)Cl
active: [20] 0.413 µM
inactive: [17] | [18] | [19] | [15]

COc1cc(OC)c(OC)cc1C=O
active: [12] 27.6 µM

CCCOC(=O)c1ccccc1C(=O)OCCC
active: [12] 49.8 µM
not listed: [1] | [15] | [16] | [17] | [18] | [19] | [20]
inactive: all other assays above
